PfM18AAP inh: PfM18AAP enzyme inhibition. recombinant PfM18AAP, H-Glu-NHMec fluorogenic cleavage. inhibition, % at 7.35 µM. actives 1.2% (n = 290,000);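 active means inhibition above the campaign mean inhibition over all tested compounds plus 3 SD, cut at about 28% in these data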;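 further: 0% = plate median of test compound wells and 100% = 2 mM ZnCl2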
p97 ATPase inh: human p97 ATPase inhibition; recombinant p97 ATPase, Kinase-Glo ATP luminescence, 3 h; inhibition, % at 8 µM; actives 0.42% (n = 220,000); in the data active means inhibition above about 15%;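 further: 0% = DMSO vehicle and 100% = wells lacking enzyme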
HDAC3 inhib: inhibitors of human histone deacetylase 3; recombinant HDAC3, fluorogenic peptide/trypsin coupled, fluorescence; O15379; inhibition, % at 8.3 µM; actives 0.15% (n = 320,000); in the data active means inhibition above about 26%, passing the limit was not always enough
G6PDH CS: inhibits Leuconostoc G6PDH, flagging false hits in G6PDH-based assays; actives 0.12% (n = 200,000); inhibition, % at 5 µM; Purified L. mesenteroides G6PDH, diaphorase/resazurin coupled fluorescence, 45 min; AID 1020; in the data active means inhibition above about 50%
PHOSPHO1 block: inhibitors of human PHOSPHO1 phosphatase. Q8TCT1. recombinant PHOSPHO1, absorbance phosphatase assay. inhibition, % at 13.3 µM. actives 1.1% (n = 290,000); in the data active means inhibition above about 60%
SUMO HTRF inh: inhibitors of human SUMOylation (UBC9); P63279; HTRF SUMOylation assay, SAE1/SAE2 + UBC9, in vitro; inhibition, % at 35 µM; actives 0.36% (n = 290,000); in the data active means inhibition above about 50%, passing the limit was not always enough
An asterisk follows results filed as active; · = no result given. The list is not random: actives were taken first. Their share in the collection is about 2.5%.

SMILES	PfM18AAP inh	p97 ATPase inh	HDAC3 inhib	G6PDH CS	PHOSPHO1 block	SUMO HTRF inh
N#Cc1c(N(CCO)CCO)nc(N)c2c(N)nc3c(c12)CC(=O)N3Cc1cccs1	11	29*	-8	·	-10	99
COC(=O)Oc1nsnc1N1CCOCC1	26	4	-2	-5	92*	-6
COc1ccccc1OCC(=O)n1cc(C(=O)c2cc(Cl)cc(Cl)c2O)cn1	33*	-2	0	6	0	-20
CC(C)(C)c1ccc(-c2nc(C=O)c3ccccn23)cc1	6	-3	-7	4	5	-23
CC(C)[C@H](NC(=O)C1CCN(C(=O)[C@H](Cc2ccccc2)NC(=O)OC(C)(C)C)CC1)C(=O)O	9	·	-3	·	61*	4
CCN(CC(=O)Nc1c(F)cccc1F)C(=O)COc1ccc2c(c1)CCC2	·	·	4	·	·	·
COc1ccc(NC(=O)CSc2nc(N)c(C(=O)Nc3ccc(N(C)C)cc3)s2)cc1	10	-1	-8	-6	66*	20
CCOC(=O)N1CCN(C2=Nc3cccc4cccc2c34)CC1	0	3	4	58*	7	34
O=C(CSc1ncn[nH]1)N1CCN(S(=O)(=O)c2ccc(Cl)cc2)CC1	-5	-3	-1	14	16	15
Cc1ccc(S(=O)(=O)C(NC(=O)c2ccccc2)=C(Cl)Cl)cc1	5	5	-4	·	·	·
Clc1ccc(-c2ncc3ccccn23)cc1	3	5	2	15	51	-7
CC(=O)c1ccc(NC(=O)Nc2ccncc2)cc1	-3	2	·	6	15	8
CCN(C(=O)c1ccc(S(=O)(=O)N(C)C)cc1)C(C)C(=O)Nc1ccc(C)cc1 (configuration not stated)	7	·	-17	·	59	0
CCCC(=O)NC(c1ccc(Cl)cc1Cl)c1ccc2cccnc2c1O (configuration not stated)	2	·	4	·	-85	91*
O=C(NNC(=S)Nc1cccc2ccccc12)c1cccc(Br)c1	1	-2	16	4	64*	-52
Cc1ccc(NC(=O)CN2CC(C)SC2=NC2CCCCC2)cc1 (configuration not stated)	-1	2	-2	-7	74*	-6
CCCCC(C(=O)OCC)C(N)Cc1ccc(F)cc1 (configuration not stated)	-3	0	-4	8	-7	74*
CN1Cc2c(N3CCOCC3)nc(SCc3ccccc3)c(C#N)c2CC1(C)C	10	4	-1	12	80*	30
CCn1c(SCC(=O)Nc2cc(C)on2)nnc1-c1cccc(C)c1	-1	·	-6	·	40	-2
CCCN1CCC(NC23CC4CC(CC(C4)C2)C3)CC1	-4	·	-10	·	29	14
COCCn1nnnc1C(c1ccc(Cl)cc1)N1CCN(C(=O)c2ccco2)CC1 (configuration not stated)	4	·	0	·	43	3
Cc1nn(-c2ccccc2)c2sc(C(=O)NNC(=O)COc3ccccc3)cc12	12	1	-6	10	7	55*
CC1(C)CC(c2nc(-c3ccc(Cl)cc3)cs2)CCS1 (configuration not stated)	0	18*	6	1	-49	-29
CCOc1ccc(C(=S)N2CCCC2)c(OCC)c1	30*	·	3	·	29	8
C/C(=N\NC(=O)c1cccc(C)c1O)c1ccc(NC(=O)Cc2ccccc2)cc1	6	·	11	·	12	9
SMILES	PfM18AAP inh	p97 ATPase inh	HDAC3 inhib	G6PDH CS	PHOSPHO1 block	SUMO HTRF inh
O=C(NCc1ccccc1C(F)(F)F)C1CCC(=O)N(CCCc2ccccc2)C1 (configuration not stated)	-5	·	-1	·	41	-10
O=C(Nc1cccc(F)c1)C1CCCN(S(=O)(=O)c2cnc[nH]2)C1 (configuration not stated)	-1	·	-15	·	26	-2
COc1cc(NCc2ccccc2O)c2ncccc2c1	3	4	·	·	32	7
CC1CCC(NC(=O)CCCn2sc3ccccc3c2=O)CC1 (configuration not stated)	2	·	-6	·	-5	10
CCOc1cc(C(=O)OC(C(=O)NC(=O)NC)c2ccccc2)ccc1OCC(=O)N1CCOCC1 (configuration not stated)	·	·	27*	·	·	·
COc1cccc(NC(=O)Nc2nnc(-c3ccccc3SCc3ccccc3)s2)c1	-1	-3	-2	-2	10	55*
O=c1c(O[C@@H]2O[C@H](CO)[C@@H](O)[C@H](O)[C@H]2O)c(-c2ccc(O)cc2)oc2cc(O)cc(O)c12	·	·	7	·	·	·
